We go through 26 molecules from PubChem BioAssay (NCATS).

Inconclusive results are not listed. The source made the active and inactive calls. The call rests on the fitted dose curve; in most records, active means well fitted curve in the direction sought with a large enough effect; inconclusive means small, poorly fitted or top-dose-only effect, or another doubt; inactive means no such curve, though single readings can be large; an effect the other way counts as inactive or inconclusive.

The nature of test [1]: P-glycoprotein substrates identified in KB-3-1 adenocarcinoma cell line, qHTS therapeutic library screen (AID 1346986). Further: nearly all actives have a fitted effect of over 60% in size. The procedure, abridged:
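In 1536-well format, 500 cells/well received pinned compound titrations and were incubated 72 h, 5% CO2. Viability was read by CellTiter-Glo; cytotoxic if AC50 < 10 uM and efficacy >50%.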
In general terms: qHTS replaces the single test concentration by a dilution series.

Test [2] is described as follows: P-glycoprotein substrates identified in KB-8-5-11 adenocarcinoma cell line, qHTS therapeutic library screen (AID 1346987). Further: nearly all actives have a fitted effect of over 65% in size. The procedure, abridged: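 Luminescence from CellTiter-Glo, read 5 min after addition, quantified survival of KB-8-5-11 (P-gp-overexpressing) cells exposed to compounds for 72 h. AC50 was derived from concentration-response curves.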

Turning to `COC(=O)C1=CO[C@@H](O[C@@H]2O[C@H](CO)[C@@H](O)[C@H](O)[C@H]2O)[C@@H]2[C@@H](C)[C@@H](O)C(O)[C@H]12` (some centres not stated), the Potency result in test [1] and in test [2] was “inactive” each time.
Turning to `N#CC1C(=O)N=C(c2cc(Cl)ccc2O)C=C1c1cc(OCc2ccccc2)cc(OCc2ccccc2)c1` (configuration not stated), the Potency entry in test [1] and in test [2] was “inactive” throughout.
As for `CC(NC(=O)[C@H](Cc1ccccc1)NC(=O)OCc1ccccc1)C(=O)CF` (some centres not stated), the Potency entry in test [1] and in test [2] was “inactive” in each case.
With `C=C(C(=O)OC)[C@]12O[C@@](C)(CC[C@@]3(O)/C(=C\C)C(=O)O[C@]3(C)C[C@@H]1OC(=O)C(CO)CN1CCCC1C(=O)O)CC2=O` (some centres not stated), the Potency entry in test [1] and in test [2] was “inactive” in each case.
`CCC12CCCN3CCc4c(n(c5ccccc45)C(O)C1)C32` (configuration not stated): the Potency result in test [1] and in test [2] was “inactive” in each case.
Consider `N#CN1CCC[C@@H](n2nc(-c3ccc(Oc4ccc(F)cc4F)cc3)c(C(N)=O)c2N)C1`, for which the Potency result in test [1] and in test [2] was “inactive” throughout.
As for `C=C(C)[C@@H]1CC[C@]2(CO)CC[C@]3(C)[C@H](CC[C@@H]4[C@@]5(C)CC[C@H](O)C(C)(C)[C@@H]5CC[C@]43C)[C@@H]12`, the Potency result in test [1] and in test [2] was “inactive” each time.
For `Cc1cc(CNC(=O)c2cc(C(=O)NCc3ccc(F)c(C)c3)ncn2)ccc1F`, the Potency entry in test [1] and in test [2] was “inactive” each time.
`O=C(/C=C/c1ccc(O)cc1)OC[C@H]1O[C@@H](O/C(=C\c2ccccc2)C(=O)O)[C@H](O)[C@@H](O)[C@@H]1O`: the Potency entry in test [1] and in test [2] was “inactive” each time.
`CC1(C)CC[C@]2(C(=O)O[C@@H]3O[C@H](CO)[C@@H](O)[C@H](O)[C@H]3O)CC[C@]3(C)C(=CCC4[C@@]5(C)CC[C@H](O[C@@H]6O[C@H](C(=O)O)[C@@H](O[C@@H]7O[C@H](CO)[C@@H](O)[C@H](O)[C@H]7O)[C@H](O)[C@H]6O)C(C)(C)C5CC[C@]43C)C2C1` (some centres not stated): the outcome in test [1] and in test [2] was “inactive [at 9.29 µM]” each time.
As for `C[C@@H]1O[C@@H](O[C@H]2[C@H](O)[C@@H](O)[C@H](OC[C@H]3O[C@@H](OC(=O)[C@]45CCC(C)(C)C[C@H]4C4=CCC6[C@@]7(C)C[C@@H](O)[C@H](O)[C@@](C)(CO)C7[C@H](O)C[C@@]6(C)[C@]4(C)CC5)[C@H](O)[C@@H](O)[C@@H]3O)O[C@@H]2CO)[C@H](O)[C@H](O)[C@H]1O` (some centres not stated), the outcome in test [1] and in test [2] was “inactive [at 9.29 µM]” throughout.
As for `C=Cc1cc2oc(-c3ccc(O)c(F)c3)nc2cc1O`, the Potency result in test [1] and in test [2] was “inactive” throughout.
As to `COC(=O)C1=COC(O[C@@H]2O[C@H](CO)[C@@H](O)[C@H](O)[C@H]2O)/C(=C\COC(=O)/C=C/c2ccccc2)C1CC(=O)OCCc1ccc(O)cc1` (some centres not stated), the Potency result in test [1] and in test [2] was “inactive” each time.
For `CC1CCCCCCCc2cc(O)cc(O)c2C(=O)O1` (configuration not stated), the Potency result in test [1] and in test [2] was “inactive” in each case.
With `C[C@@H]1C[C@H]2OC(=O)[C@@]3(C)CCC[C@](C)(C23)[C@@]1(O)CCC1=CC(=O)OC1O` (some centres not stated), the Potency entry in test [1] and in test [2] was “inactive” throughout.
Take `CC(=C\C(C)O)/C=C(\C)C(=O)CC1CC(CC(N)=O)CC(=O)O1` (configuration not stated): the Potency result in test [1] and in test [2] was “inactive” each time.
Consider `C=C(C)[C@@H]1CC[C@]2(C)CC[C@]3(C)C(CCC4[C@@]5(C)CC[C@H](O)C(C)(C)C5CC[C@]43C)C12` (some centres not stated), for which the Potency entry in test [1] and in test [2] was “inactive” throughout.
As to `CC(C)C1(O)NC(=O)C(CC2(O)c3ccccc3N3C(=O)C(C)(C)NC32)n2c1nc1ccccc1c2=O` (configuration not stated), the Potency entry in test [1] and in test [2] was “inactive” throughout.
Turning to `COCCN1CCC(C(=O)NO)(S(=O)(=O)c2ccc(Oc3ccc(OC(F)(F)F)cc3)cc2)CC1`, the Potency entry in test [1] and in test [2] was “inactive” throughout.
Regarding `COC(=O)C1=COC(O[C@@H]2O[C@H](COC(=O)/C=C/c3ccc(O)cc3)[C@@H](O)[C@H](O)[C@H]2O)C2C(CO)=CCC12` (some centres not stated), the Potency entry in test [1] and in test [2] was “inactive” throughout.
In the case of `CC1(C)[C@H]2C[C@H](C/C=C\CCCC(=O)O)[C@@H](NC(=O)c3csc4ccc(O)cc34)[C@@H]1C2`, the Potency result in test [1] and in test [2] was “inactive” each time.
Consider `C[C@]12CC/C(=N\OCC(=O)O)C=C1CC[C@@H]1[C@@H]2[C@@H](O)C[C@@]2(C)[C@H]1CC[C@]2(O)C(=O)CO`, for which the Potency entry in test [1] and in test [2] was “inactive” in each case.
With `CC1CCC2(C(=O)OC3OC(CO)C(O)C(O)C3O)CCC3(C)C(=CCC4C5(C)CCC(O)C(C)(CO)C5CCC43C)C2C1(C)O` (configuration not stated), the Potency result in test [1] and in test [2] was “inactive” each time.
On to `CCC/C=C/C=C/C1CC(O)C(O)C(=O)C1CO` (configuration not stated), for which the Potency result in test [1] and in test [2] was “inactive” in each case.
In the case of `N#Cc1cccc(-c2nc(-c3cccnc3)no2)c1`, the Potency result in test [1] and in test [2] was “inactive” in each case.
For `C/C=C(\C)C(=O)OC[C@H]1O[C@@H](O[C@H]2[C@@H](O[C@H]3O[C@H](COC(=O)/C(C)=C/C)[C@@H](O)[C@H](O)[C@H]3O[C@@H]3O[C@H](CO)[C@@H](O)[C@H](OC(=O)/C(C)=C/C)[C@H]3O)O[C@H](COC(=O)/C(C)=C/C)[C@@H](O)[C@@H]2O)[C@H](O)[C@@H](O)[C@@H]1O`, the outcome in test [1] and in test [2] was “inactive [at 9.29 µM]” each time.
